# CYP2C9 inhib: inhibitors of human CYP2C9 | 96,000 tested, 20% active | inhibition, % at 5 µM | AID 777 | CYP2C9 Supersomes, luciferin-H conversion, luminescence;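 active = blocking of liver enzyme CYP2C9 beyond about 50% at 5 µM, limit read from the data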
# Target sequence (P11712 whole entry, looked up): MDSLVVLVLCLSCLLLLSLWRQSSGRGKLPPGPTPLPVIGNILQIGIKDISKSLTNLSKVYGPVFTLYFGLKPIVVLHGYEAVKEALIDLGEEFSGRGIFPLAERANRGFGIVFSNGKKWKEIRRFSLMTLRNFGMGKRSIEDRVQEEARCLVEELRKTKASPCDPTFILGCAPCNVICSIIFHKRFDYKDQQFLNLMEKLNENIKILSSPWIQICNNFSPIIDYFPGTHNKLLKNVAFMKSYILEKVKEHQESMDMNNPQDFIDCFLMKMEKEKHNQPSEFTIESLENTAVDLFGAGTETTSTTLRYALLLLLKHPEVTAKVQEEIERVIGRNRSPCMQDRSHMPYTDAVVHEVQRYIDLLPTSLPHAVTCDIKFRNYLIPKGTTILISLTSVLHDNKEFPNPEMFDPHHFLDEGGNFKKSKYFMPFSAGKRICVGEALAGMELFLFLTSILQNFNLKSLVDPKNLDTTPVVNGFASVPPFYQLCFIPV
# PostGolgi yeast: growth inhibition of a yeast mutant, post-Golgi transport screen | post-Golgi transport phenotypic cell assay | inhibition, % at 10 µM | 98,000 tested, 0.9% active | AID 739;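 also: yeast cells grown in 1536-well plates; yeast grown about 18 h at 30C before absorbance read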
# CYP2C19 inh: human CYP2C19 inhibition; P33261; CYP2C19 Supersomes, luciferin-H EGE luminescence, 30 min; inhibition, % at 5 µM; 96,000 tested, 21% active;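 active = CYP2C19 inhibition above a set limit at 5 µM in the primary screen, cut at about 50% in these data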;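 also: plate controls were negative control wells for no effect and 2.5 mM tranylcypromine positive control for full effect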
# CYP2C19 activ: activators of human cytochrome P450 2C19; recombinant CYP2C19, luciferin-H EGE luminescence; stronger effect = higher value; 0 = fully inhibited enzyme, 1 = untreated enzyme; 96,000 tested, under 10 active; AID 1025; activation factor at 5 µM; P33261;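 active = activation factor of at least 2 at 5 µM in the primary screen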;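 also: 0 = wells with 2.5 mM tranylcypromine and 1 = vehicle-only wells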
# PostGolgi ctrl: yeast control strain growth, post-Golgi counter-screen. efflux-deficient yeast background strain, growth absorbance A615, 16 h. inhibition, % at 10 µM. 98,000 tested, 5% active. AID 738
# CYP2C9 activ: CYP2C9 (human) activation; recombinant CYP2C9, luciferin-H conversion, luminescence; stronger effect = higher value; factor 1 = untreated enzyme, 0 = blocked; activation factor at 5 µM; 96,000 tested, 1.4% active;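 active = activation factor of 2 or more for CYP2C9 at a 5 µM dose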;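 also: 0 = sulfaphenazole-blocked wells and 1 = vehicle-only wells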
# Numbers without * were called inactive; nt = not tested or not shown. An excerpt weighted towards active compounds, which were near 32% of everything screened. Rule as the data show it, unless noted: active = inhibition above about 30%; inactive = the rest.
SMILES,CYP2C9 inhib,PostGolgi yeast,CYP2C19 inh,CYP2C19 activ,PostGolgi ctrl,CYP2C9 activ
COc1ccc2c(c1)C(=O)N(c1ccccc1OC)C(=O)C2(C)C,63*,-8,84*,0.2,6,0.4
O=C(CSc1ncn(-c2ccccc2)n1)Nc1ccc2c(c1)OCCO2,46,22,43,0.6,1,0.5
COc1ccc(-c2cc(C(=O)Nc3c(C)nn(Cc4ccccc4Cl)c3C)no2)cc1OC,63*,-3,15,0.8,5,0.4
O=C(CC1CC2CCC1C2)NCc1cccs1 (stereo not drawn),19,4,66*,0.3,16,0.8
COc1ccccc1N1CCN(S(=O)(=O)c2cccc3nsnc23)CC1,12,1,43,0.6,3,0.9
CCCN1/C(=C2/SC(=S)N(CC)C2=O)C=Cc2ccccc21,8,-6,37,0.6,14,0.9
COc1c(F)c(F)c(C(=O)O)c(Nc2ccccc2)c1F,0,-2,14,0.9,4,1
Clc1ccc(-c2nnc3sc(Cc4cccs4)nn23)cc1,13,nt,22,0.8,nt,0.9
CC(=O)N1CCN(c2nc(CC(C)C)c3c(c2C#N)CCC3)CC1,73*,8,73*,0.3,8,0.3
Cc1ccc(NC(=O)CN(C)S(=O)(=O)c2cccc3nsnc23)cc1Cl,84*,-1,40,0.6,17,0.2
CC(=O)Nc1cccc(-c2nc3ccc(NC(C)=O)cc3[nH]2)c1,-11,-5,-6,1.1,7,1.1
COc1ccc2[nH]c3nc(SC(C)C)nnc3c2c1,24,30,8,0.9,18,0.8
COc1cccc(NC(=O)c2nc3nc(C)cc(C(F)F)n3n2)c1,0,2,4,1,3,1
CN(Cc1cccs1)S(=O)(=O)c1cccs1,-10,-7,92*,0.1,9,1.1
COc1cc2c(cc1OC)C(c1cc3cc(OC)c(OC)cc3[nH]c1=O)N(C(=O)C1CC1)CC2 (stereo not drawn),61*,-2,25,0.7,6,0.4
CCCC(c1nnnn1Cc1ccco1)N1CCC(C(N)=O)CC1 (stereo not drawn),-9,3,5,0.9,-2,1.1
COc1ccc(Cl)cc1N1C(=O)C2CCCN2C1c1ccccc1F (stereo not drawn),-21,-6,39,0.6,5,1.2
COc1ccccc1NC(=O)C1CCCCC1,-64,2,6,0.9,7,1.6
N#C/C(=N\Nc1ccccc1Cl)C(=O)c1ccccc1,22,-3,30,0.7,48*,0.8
O=S(c1ccc2ccccc2c1)c1cnns1 (stereo not drawn),-3,1,75*,0.3,6,1
O=C(CN(Cc1ccccc1)C(=O)CCC(=O)Nc1nccs1)NCc1ccco1,26,-9,61*,0.4,6,0.7
Cc1c(NC(=O)C2C3C=CC(C3)C2C(=O)O)c(=O)n(-c2ccccc2)n1C (stereo not drawn),11,-10,5,0.9,6,0.9
CCn1c(SCC(=O)Nc2cccc(F)c2)nc2c(c1=O)SC(C)C2 (stereo not drawn),nt,2,nt,nt,-3,nt
Cc1ccc(SCCNC(=O)CN(c2ccc3c(c2)OCO3)S(C)(=O)=O)cc1,92*,4,92*,0.1,7,0.1
CCOc1ccc(CNn2nnnc2N)cc1,2,12,4,1,-6,1
SMILES,CYP2C9 inhib,PostGolgi yeast,CYP2C19 inh,CYP2C19 activ,PostGolgi ctrl,CYP2C9 activ
Cc1onc(-c2ccccc2Cl)c1C(=O)N1CCCc2ccccc21,16,-10,68*,0.3,16,0.8
COc1ccccc1NC(=O)c1cc(Sc2nncn2C)nc2ccccc12,80*,1,38,0.6,33*,0.2
COc1ccccc1-c1noc(CCC(=O)Nc2cc(C(F)(F)F)ccc2Cl)n1,-44,-5,68*,0.3,11,1.4
Cc1cccc(NC(=O)c2cc3c(n(-c4ccccc4)c2=O)CCCC3=O)n1,50*,0,19,0.8,4,0.5
O=C(NCC1CCCO1)C1CC(c2ccccc2Cl)=NO1 (stereo not drawn),-318,3,56*,0.4,-3,4.2*
CCOc1cc(NC(=S)Nc2ccccc2)c(OCC)cc1NC(=O)c1ccccc1,4,0,-6,1.1,-9,1
CCC12CN(S(=O)(=O)c3ccc(C)cc3)CC(CC)(CN(S(=O)(=O)c3ccc(C)cc3)C1)C2=O,38,3,43,0.6,-6,0.6
COCCCNc1oc(-c2ccccc2F)nc1C#N,58*,1,66*,0.3,0,0.4
COc1cccc(NC2SC(=O)N(c3ccccc3)C2=O)c1 (stereo not drawn),22,2,-6,1.1,2,0.8
CCOC(=O)CNC(=O)CSc1nc(NCc2ccccc2)nc(N(C)C)n1,41,2,53*,0.5,-2,0.6
O=c1[nH]c(N2CCCCC2)nc2c1CCCC2,-4,2,-5,1,20,1
CC(C)(C)N1CC(c2nc3ccccc3n2Cc2ccc(Cl)cc2)CC1=O (stereo not drawn),93*,3,72*,0.3,7,0.1
c1ccc(-c2nn3c(-c4ccccc4)nnc3s2)cc1,29,-1,46,0.5,5,0.7
O=C(Cn1c(C(=O)N2CCN(C3CCCCC3)CC2)cc2sccc21)c1ccccc1,73*,5,87*,0.1,31*,0.3
COc1ccc(C2C(Oc3ccccc3C)C(=O)N2Cc2ccc(F)cc2)cc1OC (stereo not drawn),76*,-6,90*,0.1,10,0.2
CCCCOC(=O)CCc1nc2ccccc2[nH]c1=O,31,2,73*,0.3,14,0.7
Cc1ccc(SCc2[nH]nc3c2C(C(C)C)C(C#N)=C(N)O3)cc1 (stereo not drawn),52*,7,36,0.6,21,0.5
CC1=C(C(=O)Nc2ccccc2)C(c2cccc([N+](=O)[O-])c2)Nc2nc3ccccc3n21 (stereo not drawn),10,-5,25,0.8,4,0.9
COc1cc(C2c3c(n[nH]c3C)C(=O)N2c2ccc(Br)cc2)ccc1O (stereo not drawn),31,0,52*,0.5,10,0.7
Cc1ccc(NC(=O)CSCc2c(C)noc2C)cc1C,48,15,94*,0.1,-1,0.5
O=C(COC(=O)[C@H](Cc1c[nH]c2ccccc12)NC(=O)c1ccc(Cl)cc1)Nc1ccc2c(c1)OCO2,98*,-6,47,0.5,0,0
Fc1ccc(CSc2nc3ncccc3[nH]2)cc1,51*,-9,82*,0.2,3,0.5
CCCCNc1ccccc1C(=O)OCC(=O)Nc1ccc(S(N)(=O)=O)cc1,86*,-7,23,0.8,4,0.1

# Screening data as filed in PubChem BioAssay.
